# Compound activity from PubChem.
# In the library only some 2.1% were active in any assay of this set; here they are far more common.
# VHR inh abs: blocks human VHR1 dual specificity phosphatase. recombinant VHR phosphatase, pNPP absorbance. inhibition, % at 13.3 µM. P51452. 290,000 tested, 0.52% active; in the data active means inhibition above about 50%
# Target sequence (P51452 whole entry, looked up): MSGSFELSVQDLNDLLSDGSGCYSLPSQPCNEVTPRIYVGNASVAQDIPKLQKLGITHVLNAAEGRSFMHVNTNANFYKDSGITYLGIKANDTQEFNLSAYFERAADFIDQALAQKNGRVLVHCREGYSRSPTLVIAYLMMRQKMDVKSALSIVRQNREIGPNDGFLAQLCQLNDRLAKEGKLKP
# PrP 5UTR inh: inhibition of PrP 5' UTR reporter expression | 340,000 tested, 0.35% active | inhibition, % (test concentration not listed) | cell-based PrP 5' UTR mRNA reporter, plate reader; in the data active means inhibition above about 52%; further: 0 = median of the neutral control wells
# PfHsp40 rescue: compounds rescuing yeast from Plasmodium falciparum HSP40 toxicity | S. cerevisiae expressing PfHsp40, growth rescue, ATP luminescence | 340,000 tested, 0.68% active | growth rescue, % at 12.5 µM; in the data active means growth rescue above about 28%, passing the limit was not always enough;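 further: yeast W303a lacking pdr1 and pdr3 grown in galactose medium; growth measured after three days at 30 °C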
# PrPC TRFRET: cell surface PrPC inhibition, primary TR-FRET screen | TR-FRET read-out | inhibition, % at 13.8 µM | 370,000 tested, 0.43% active | AID 720596; in the data active means inhibition above about 24%; further: 0% = median of the test wells and 100% = reference compound wells
# MazF activator: increases E. coli MazEF RNase cleavage of RNA | FAM/BHQ RNA-DNA oligo cleavage fluorescence, 5 h | P0AE70 | 350,000 tested, 0.32% active | activation, % at 20 µM; in the data active means activation above about 50%
# Target sequence (P0AE70 whole entry, looked up): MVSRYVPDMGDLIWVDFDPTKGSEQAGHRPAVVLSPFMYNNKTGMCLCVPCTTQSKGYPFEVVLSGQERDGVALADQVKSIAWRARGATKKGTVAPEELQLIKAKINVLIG
# BJeLR lethal: BJeLR cell viability loss; inhibition, % (test concentration not listed); BJeLR (HRASV12) viability, CellTiter-Glo ATP luminescence, 48 h; 300,000 tested, 0.17% active; in the data active means inhibition above about 50%
# Active calls of the source: *; nt = not tested or not shown.
SMILES,VHR inh abs,PrP 5UTR inh,PfHsp40 rescue,PrPC TRFRET,MazF activator,BJeLR lethal
COc1ccc(-c2oc3c(OC)c(OC)c(OC)c(O)c3c(=O)c2OC)cc1OC,3,-6,71*,-3,2,-6
CCOC(=O)[C@]12CCC=C1N(Cc1ccc(Cl)cc1Cl)C(=O)[C@H](CC(=O)NCc1cccc(C(F)(F)F)c1)C2,nt,nt,nt,6,nt,nt
Nc1ccc2nc(-c3ccccc3)c(-c3ccccc3)nc2c1,10,-36,-1,-7,-24,-4
CC(=O)N1c2ccc(S(=O)(=O)NCCC(=O)NCCc3cccc(C)c3)cc2CC1C (stereo not drawn),2,-6,68*,0,3,-12
COC(=O)c1ccccc1NC(=O)COC(=O)c1ccccc1N=Nc1ccc(N(C)C)cc1,-5,-50,73*,4,-2,-10
O=C(/C=C/c1ccc2c(c1)OCO2)Nc1nc2ccc(F)cc2s1,7,-58,0,-1,-82,-6
O=C(O)c1ccc(N=Nc2c(O)[nH]c3ccc(Br)cc23)cc1,nt,nt,0,6,5,1
O=C(CN1c2ccccc2Sc2ccccc21)NNC(=S)Nc1ccc(Cl)cc1Cl,21,-25,0,0,-13,4
CCCCOc1cccc(-c2cc(C(=O)NNC(=S)NCC)c3ccccc3n2)c1,27,-26,47*,-1,3,17
Cc1ccc(S(=O)(=O)c2cc3c(=O)n4ccccc4nc3n(CCc3ccccc3)c2=N)cc1,-4,-84,1,-8,72*,24
Cc1cc(C)nc(SCc2ccc(C(=O)N/N=C/c3cccc(O)c3O)cc2)n1,2,-14,126*,6,11,-1
CC1CCN(c2ccc3c(c2)S(=O)(=O)c2cccc(C(=O)NCc4cccc(F)c4)c2C3=O)CC1,nt,-7,0,-11,97*,nt
O=C(NCc1ccccc1)[C@H]1CCCN1C(=O)[C@H]1CCCN1C(=O)c1ccccc1,nt,nt,nt,-2,nt,nt
O=C(NCCC1=CCCCC1)c1c(O)nc2sccn2c1=O,nt,-11,372*,-6,7,-9
COc1ccccc1N1CCN(C2CCCN(Cc3ccccc3OCCO)C2)CC1 (stereo not drawn),59*,-22,-1,-7,11,-7
COc1ccc(C(=O)Nc2cccc([N+](=O)[O-])c2)cc1Br,nt,-33,0,0,-5,0
O=[N+]([O-])c1ccc(Nc2ccccc2O)c2nonc12,13,-27,0,-40,232*,-1
Cc1ccc(NC2CCCN(C(=O)CCCN3CCCCC3=O)C2)cc1C (stereo not drawn),37,-20,-2,2,7,4
O=C(C/C=N\O)Nc1ccc(Oc2ccccc2)cc1,23,-15,46*,4,-10,1
COC(=O)c1ccc(/C=C/c2ccc3cccc(OC(C)=O)c3n2)cc1,-4,-153,140*,-20,-5,10
O=C1OC[C@@H]2CCCN2C(=O)[C@@H](CC(=O)N(CCO)Cc2ccccc2)C/C=C\C[C@H]1Cc1ccc(F)cc1,nt,1,0,3,4,nt
O=C1CN(CC(=O)N2CCOCC2)c2ccccc2O1,5,nt,nt,nt,nt,8
CCC(C)(C)n1nnnc1C(c1ccncc1)N1CCN(c2cccc(OC)c2)CC1 (stereo not drawn),6,-13,-2,5,0,8
O=C(NCc1cc(C(F)(F)F)ccc1Cl)c1cccc2c1C(=O)c1ccc(N3CCCCC3)cc1S2(=O)=O,nt,-11,-1,-4,-948,nt
N#Cc1ccccc1C[C@H](N)C(=O)NC[C@H]1O[C@@H](n2ccc(N)nc2=O)[C@H](O)[C@@H]1O,nt,nt,nt,3,10,nt
SMILES,VHR inh abs,PrP 5UTR inh,PfHsp40 rescue,PrPC TRFRET,MazF activator,BJeLR lethal
O=Nc1c(O)n(Cc2ccccc2)c2ccccc12,-6,-7,-1,-13,3,12
CC1(C)Cc2c(cnn2-c2ccc(F)cc2)C(NC(=O)CCC(F)(F)F)C1 (stereo not drawn),59*,-13,0,2,8,2
Cc1nc2ccc(C(=O)OCc3ccccc3Br)cc2nc1C,32,-46,-1,-3,60*,1
Cc1ccc(CNC(=O)[C@]2(C)CCC[C@@]3(C)C4CC[C@@]5(C)C[C@]4(CCC32)CC5=O)cc1 (stereo partly drawn),nt,-9,95*,9,-5,nt
O=C(Nc1cccc(-c2nc3ccccc3s2)c1)c1cccs1,-5,-30,403*,5,3,-2
CN1CCN(NC(=O)/C=C/c2ccc(Br)cc2)CC1,14,-35,-1,-7,6,-6
O=C(NC(Cc1ccccc1)c1ccc2c(c1)OCCCO2)c1ccccc1F (stereo not drawn),52*,-19,-1,-18,-1,-3
CC1CCN(C(=O)c2cc(S(=O)(=O)N3CCOCC3)ccc2N2CCCC2)CC1,nt,-13,-1,1,-6,nt
COc1cc(/C=C/C(=O)Nc2ccc(S(=O)(=O)Nc3onc(C)c3C)cc2)cc(OC)c1OC,nt,-13,0,-6,-1,nt
Cc1cc(C)c2c(=O)n3c(nc2c1)C(Cc1ccccc1)NC(=O)c1cccnc1-3 (stereo not drawn),nt,nt,nt,1,13,nt
CCOC(=O)c1sc(=S)n(-c2ccc(OC)cc2)c1C,-4,nt,nt,-9,3,9
O=C(NNc1ccccn1)C(c1ccccc1)c1ccccc1,15,-9,0,-5,7,0
O=C(Nc1ccc(C(=O)NCCCN2CCCCC2)cc1)C1=CSCCO1,57*,-14,0,-8,12,-11
COc1cccc(/C=N/NC(=O)c2ccc3nc[nH]c3c2)c1O,5,-48,0,-3,-5,-2
CC(C)C(N)c1csc(Nc2ccc(C(=O)NCCCO)cn2)n1 (stereo not drawn),nt,nt,nt,-1,nt,nt
COc1ccccc1CNC(=O)CCc1nnc2ccc(NCCCN3CCCC3=O)nn12,2,1,-1,7,14,4
O=C1CSc2ccc(C(=O)Nc3cccc(S(=O)(=O)Nc4ccc(Br)cc4)c3)cc2N1,17,1,-1,36*,-2,26
Cc1cc(C)c(C)c(OCCOCCN2CCOCC2)c1,16,-19,-2,2,1,1
O=C(COc1cccc(C(F)(F)F)c1)NCC(c1cccs1)N1CCOCC1 (stereo not drawn),nt,-17,0,1,-8,nt
C=CCNC(=O)N1c2ccccc2Sc2ccccc21,66,-6,57*,8,2,4
COc1ccc(NC(=O)Nc2cccc([N+](=O)[O-])c2)cc1Cl,49,-34,-1,-2,106*,10
COc1cccc(N2CCN(C(=O)c3ccc(CS(=O)c4ccc(C)cc4)o3)CC2)c1 (stereo not drawn),44,15,2,15,5,52*
Cc1ccc(C(=O)NCc2nnc(SCC(=O)Nc3sc4c(c3C#N)CCCC4)n2C)cc1,-5,-12,-1,-2,0,-3
O=C(/C=C/c1ccc(F)cc1)NNC(=O)CCN1CCN(Cc2ccccc2)CC1,-9,-7,-1,-12,-9,55*
CCOC(=O)[C@]12CCCC=C1N(CCCOC)C(=O)[C@@H]2CC(=O)NCc1cccc(C(F)(F)F)c1,nt,nt,nt,-3,nt,nt
